The record followed here is PubChem BioAssay AID651863 (Broad Institute, 2012).

Molecules are shown by their SMILES. Results with a measured potency or affinity are listed apart. The source made the active and inactive calls.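 How the source made its calls: active means compounds whose fitted half-maximal cell-killing dose is at most twice the top tested dose; inconclusive means flat curve with 30 to 70 percent signal loss, or poor fit; inactive means the rest.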

The nature of the experiment: kidney cell line viability loss – HEK293T, luminescence plate reader, powder samples, set 4, cytotoxicity control, dose response (AID 651863). The following applies: CellTiter-Glo ATP luminescence, 48 h; series mostly up to 26 µM. On the technique in general: In ATP-based viability assays light output follows the ATP content of the culture.

With `Cc1cc(C)c(S(=O)(=O)Nc2nc(N(C)C)nc3ccccc23)c(C)c1`, the outcome was inactive.
For `O=C(NC[C@@H]1c2ccccc2CCN1C(=O)[C@@H]1CCCC[C@@H]1C(=O)O)c1ccccc1CO` the value was “inactive”; for `Cc1cc(C)c(S(=O)(=O)Nc2cc(C(C(=O)OCc3ccccc3)C(=O)OCc3ccccc3)c(O)c3ccccc23)c(C)c1`, “inactive”; for `COC(=O)C1CCCCC1C(=O)N1CCc2ccccc2C1CN1C(=O)c2ccccc2C1=O` (configuration not stated), “inactive”.
Next, `Cc1ccc(S(=O)(=O)NNc2nc(N3CC(O)CC3C(=O)O)nc3ccccc23)cc1` (configuration not stated): “inactive”; `O=C(O)[C@H]1C2C=CC(C2)[C@H]1C(=O)N1CCc2ccccc2C1CN1C(=O)c2ccccc2C1=O` (some centres not stated): “inactive”.
Next, `O=C(O)C1CCCCC1C(=O)NCC1c2ccccc2CCN1C(=O)Cc1ccccc1` (configuration not stated): “inactive”.
Consider `O=C1c2ccccc2C(=O)N1CC1=NCCc2ccccc21`, for which the outcome was inactive.
For `O=C(O)[C@H]1CCCC[C@H]1C(=O)NC(CN1C(=O)c2ccccc2C1=O)c1ccccc1` (some centres not stated) the value was “inactive”; for `O=C(O)c1ccccc1C(=O)N1CCc2ccccc2C1CN1C(=O)c2ccccc2C1=O` (configuration not stated), “inactive”.
Next, `C[C@H](NC(=O)C1CCCC[C@H]1C(=O)O)c1ccccc1` (mixture of isomers): “inactive”.
Next, `O=C1c2ccccc2C(=O)N1C[C@H]1NCCc2ccccc21`: “inactive”; `O=C(NCCCN1CCOCC1)c1ccccc1C(=O)NC[C@@H]1c2ccccc2CCN1C(=O)C1CCCCC1C(=O)O` (some centres not stated): “inactive”; `Cc1cc(C)c(S(=O)(=O)Nc2nc(NCCO)nc3ccccc23)c(C)c1`: “inactive”.
In the case of `O=C(NCCO)c1ccccc1C(=O)NC[C@@H]1c2ccccc2CCN1C(=O)C1CCCCC1C(=O)O` (some centres not stated), the compound was classed as inactive.
Next, `O=C1c2ccccc2C(=O)N1C[C@@H]1c2ccccc2CCN1C(=O)C1CCCCC1`: “inactive”; `O=C(O)[C@H]1CCCC[C@H]1C(=O)N1CCc2ccccc2C1CCN1C(=O)c2ccccc2C1=O` (some centres not stated): “inactive”; `O=C(Cc1ccccc1)NC[C@@H]1c2ccccc2CCN1C(=O)[C@@H]1CCCC[C@@H]1C(=O)O`: “inactive”.
For `COC(=O)[C@H]1CCCC[C@H]1C(=O)N1CCc2ccccc2[C@H]1CN1C(=O)c2ccccc2C1=O` the value was “inactive”; for `C=CC(=O)NC[C@@H]1c2ccccc2CCN1C(=O)[C@@H]1CCCC[C@@H]1C(=O)O`, “inactive”.
With `COC(=O)[C@@H]1CCCC[C@@H]1C(=O)N1CCc2ccccc2[C@@H]1CN1C(=O)c2ccccc2C1=O`, the call was inactive.
With `O=C(O)C1CCCCC1C(=O)N1CCc2ccccc2C1CN1C(=O)c2ccccc2S1(=O)=O` (configuration not stated), the result was inactive.
Next, `Cc1ccc(S(=O)(=O)Nc2cc(C(C(=O)OC(C)C)C(=O)C(F)(F)F)c(O)c3ccccc23)c(C)c1` (configuration not stated): “inactive”; `O=C(O)C1CCCCC1C(=O)N1CCCCC1CN1C(=O)c2ccccc2C1=O` (configuration not stated): “inactive”; `Cc1ccc(S(=O)(=O)NNc2nc(C(C(=O)OC(C)C)C(=O)C(F)(F)F)nc3ccccc23)cc1` (configuration not stated): “inactive”.
On to `Cc1ccccc1S(=O)(=O)Nc1cc(C(C(=O)OC(C)C)C(=O)C(F)(F)F)c(O)c2ccccc12` (configuration not stated), for which the compound was called inactive.
For `O=C(O)c1ccccc1C(=O)NC[C@@H]1c2ccccc2CCN1C(=O)[C@@H]1CCCC[C@@H]1C(=O)O` the value was “inactive”; for `C[C@@H](NC(=O)C1CCCC[C@H]1C(=O)O)c1ccccc1` (mixture of isomers), “inactive”.
For `O=C(O)[C@H]1CCCC[C@H]1C(=O)N1CCc2ccccc2[C@H]1CNS(=O)(=O)c1ccccc1` the value was “inactive”.
For `O=C(Oc1cc(CN2C(=O)c3ccccc3C2=O)c2ccccc2[n+]1[O-])c1cccc(Cl)c1` the value was “inactive”; for `O=C(O)CCCC(=O)N1CCc2ccccc2C1CN1C(=O)c2ccccc2C1=O` (configuration not stated), “inactive”.
Take `CCOC(=O)C(C(=O)OCC)c1cc(CN2C(=O)c3ccccc3C2=O)c2ccccc2n1`: the call was inactive.
